Results from PubChem BioAssay (NCATS).
Records with an inconclusive call do not appear. Calls of active or inactive are those of the source. Unless noted, calls come from the whole dose curve; as a rule, active = well fitted curve in either direction with a large enough effect (not every such curve was filed as active); inconclusive = small, poorly fitted or top-dose-only effect, or another doubt; inactive = flat fitted curve, though single readings scatter.

Legend:
[1] = molecular target: Lysosomal acid glucosylceramidase (Homo sapiens) (UniProt P04062); experiment: Glucocerebrosidase-p2 (AID 348; in the data active = potency below about 10 µM; note: potency is the fitted concentration of half-maximal effect); conditions: purified GBA, blue fluorogenic substrate, 40 min
Procedure, shortened: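 Normal human glucocerebrosidase (0.2 nM) with blue fluorogenic substrate (80 uM final) in citrate/phosphate pH 5.9 with 10mM sodium taurocholate, 0.01% tween-20; 40 min RT, NaOH/glycine stop; fluorescence Ex 365/Em 440; AC50 from a titration from 0.6 nM upwards.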

[2] = AP1 Signaling Pathway (AID 357); conditions: ME-180 AP-1-bla reporter, EGF-induced, beta-lactamase ratio, 5 h; at 7.69 µM (top of the series) unless noted;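 note: ME-180 reporter cells stimulated with EGF at its EC50 level; % is set by controls: 0 for no effect and ±100 for the full control effect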
Procedure, shortened: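 First, ME-180 AP-1-bla cells were cultured overnight at 37 °C in low-serum Opti-MEM. Next, titrated compounds with EC50 EGF were incubated 5 hours. Finally, CCF4 was added for 2.5 hours and the 460/530 nm ratio recorded.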

[3] = molecular target: Cytochrome P450 1A2 (Homo sapiens) (UniProt P05177); experiment: p450-cyp1a2 (AID 410; calls by dose curve; note: potency is the fitted concentration of half-maximal effect;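 for activity change, negative = inhibition: -100% = full effect of reference inhibitor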); conditions: recombinant CYP1A2, luciferin-ME demethylation, luminescence; series mostly up to 11.4 µM
Procedure, shortened: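 20nM CYP1A2, 100uM Luciferin-ME (=Km), 100mM KPO4; cpd 10 min RT; +NADPH regen, 60 min RT; stop/detect 20 min; luminescence. Normalized to furafylline 57 uM = full inhibition.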

[4] = NFAT Signaling Pathway (AID 444); conditions: Jurkat NFAT-bla M1, carbachol, beta-lactamase ratio, 5 h; at 7.69 µM (top of the series) unless noted;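 note: carbachol stimulus at about its EC50 of 1 µM final; % is set by controls: 0 for no effect and ±100 for the full control effect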
Procedure, shortened: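 Read-out: CCF4 FRET ratio (460 nm/530 nm) after 1 h RT dye loading, used for %activity and AC50 from titration series. Cells: Jurkat NFAT-β-lactamase/M1 line, treated with compound plus 1 uM carbachol for 5 h, 37 °C.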

[5] = Stat Signaling Pathway (AID 446); conditions: ME-180 (cervical carcinoma) SIE beta-lactamase reporter, IL-6 stimulated, 5 h; at 7.69 µM (top of the series) unless noted;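 note: ME-180 cervical cancer cells given 40 pM IL-6 alongside compound; SIE-controlled beta-lactamase reporter measured as 460/530 nm FRET emission ratio; % is set by controls: 0 for no effect and ±100 for the full control effect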
Procedure, shortened: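 Compound effects on IL-6-induced STAT reporter activity were measured in ME-180 cells. After overnight culture, cells were co-treated with 40 pM IL-6 for 5 hrs before beta-lactamase substrate loading at room temperature.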

[6] = molecular target: Glucocorticoid receptor (Homo sapiens) (UniProt P04150); experiment: GR-GFP Redistribution (AID 450;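 active = compounds whose dose series gives a full or clear partial fitted curve of increased nuclear translocation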; note: potency is the fitted concentration of half-maximal effect); conditions: U2OS GR-GFP nuclear translocation, laser cytometry, 2 h
[7] = molecular target: Glucocorticoid receptor (Homo sapiens) (UniProt P04150); experiment: GR-EFC Redistribution (AID 451; calls by dose curve; note: potency is the fitted concentration of half-maximal effect); conditions: CHO-K1 GR-EFC translocation, beta-gal luminescence, 2 h
Procedure, shortened: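 Translocation of GR-ED fusion to nuclear EA restores b-gal, read by luminescence after 1 h room-temperature detection. Engineered CHO-K1 biosensor cells, 1,000/well, exposed 2 h at 37 C to titrations up to 46 uM final.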

[8] = molecular target: Mitogen-activated protein kinase 10 (Mus musculus) (UniProt Q61831); experiment: JNK3 AlphaScreen Assay (AID 530); conditions: JNK3 lysate, c-Jun phosphorylation; series mostly up to 11.4 µM;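 note: kinase came from lysate of stimulated human HepG2 cells; signal reports phosphorylation of biotinylated GST-cJun 1-79 at Ser73 with 10 µM ATP; % is set by controls: 0 for no effect and ±100 for the full control effect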
Procedure, shortened: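 Kinase buffer: 20 mM Tris-HCl pH 7.6, 10 mM MgCl2, 1 mM DTT, 0.1 mM Na3VO4, 0.01% Tween-20; ATP 10 uM. Substrate biotin-GST-cJun(1-79), enzyme from activated HepG2 lysates. Detection by Ser73 phospho-antibody AlphaScreen.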

[9] = molecular target: 3',5'-cyclic-AMP phosphodiesterase 4B (Homo sapiens) (UniProt Q07343); experiment: qHTS Assay for Inhibitors of PDE-IV (AID 607; active = well fitted activation curve with a large enough effect in the main read-out, with a control signal flat, not every such curve was filed as active; note: % of control where 0% means no effect); conditions: HEK293 ACTOne CNG channel cells, membrane potential fluorescence; series mostly up to 22.9 µM
Procedure, shortened: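 ACTOne HEK293 cells carry a modified cAMP-gated CNG channel and express endogenous PDE4; plated 1000 cells/well, compounds up to 22.9 uM final. Membrane-potential dye fluorescence (ex 535/em 590) was read; parental cells received 10 uM forskolin + 100 uM RO 20-1724.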

Chain of Cytochrome P450 1A2 (Homo sapiens) (P05177 whole entry, looked up): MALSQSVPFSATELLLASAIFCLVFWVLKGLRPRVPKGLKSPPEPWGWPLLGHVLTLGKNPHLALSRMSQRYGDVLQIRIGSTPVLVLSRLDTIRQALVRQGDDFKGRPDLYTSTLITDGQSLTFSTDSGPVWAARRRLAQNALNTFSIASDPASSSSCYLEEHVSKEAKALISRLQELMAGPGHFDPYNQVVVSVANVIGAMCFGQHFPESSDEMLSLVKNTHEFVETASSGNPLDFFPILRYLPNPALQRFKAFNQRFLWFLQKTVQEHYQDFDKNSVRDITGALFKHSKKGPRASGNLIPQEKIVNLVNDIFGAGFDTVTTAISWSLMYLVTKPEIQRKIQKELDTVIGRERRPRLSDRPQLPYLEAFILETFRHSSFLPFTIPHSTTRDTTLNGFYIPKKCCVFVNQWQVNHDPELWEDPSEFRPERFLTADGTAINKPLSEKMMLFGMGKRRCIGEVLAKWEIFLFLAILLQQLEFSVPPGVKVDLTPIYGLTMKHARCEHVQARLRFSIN
Chain of Lysosomal acid glucosylceramidase (Homo sapiens) (P04062 whole entry, looked up): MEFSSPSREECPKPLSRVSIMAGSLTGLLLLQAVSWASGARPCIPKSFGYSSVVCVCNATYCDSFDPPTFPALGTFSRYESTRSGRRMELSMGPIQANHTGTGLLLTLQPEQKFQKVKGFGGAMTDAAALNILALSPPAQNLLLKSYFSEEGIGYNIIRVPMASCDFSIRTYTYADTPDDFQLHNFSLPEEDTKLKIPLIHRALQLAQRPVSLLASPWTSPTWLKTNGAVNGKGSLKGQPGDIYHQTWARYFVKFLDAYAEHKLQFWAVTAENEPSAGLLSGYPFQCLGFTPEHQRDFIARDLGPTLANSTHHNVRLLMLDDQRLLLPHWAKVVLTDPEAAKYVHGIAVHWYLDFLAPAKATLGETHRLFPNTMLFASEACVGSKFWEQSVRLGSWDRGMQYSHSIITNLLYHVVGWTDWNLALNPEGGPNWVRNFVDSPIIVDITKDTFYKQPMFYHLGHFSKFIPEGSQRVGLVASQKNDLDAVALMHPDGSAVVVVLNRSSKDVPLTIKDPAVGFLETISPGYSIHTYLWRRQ
Chain of 3',5'-cyclic-AMP phosphodiesterase 4B (Homo sapiens) (Q07343 whole entry, looked up): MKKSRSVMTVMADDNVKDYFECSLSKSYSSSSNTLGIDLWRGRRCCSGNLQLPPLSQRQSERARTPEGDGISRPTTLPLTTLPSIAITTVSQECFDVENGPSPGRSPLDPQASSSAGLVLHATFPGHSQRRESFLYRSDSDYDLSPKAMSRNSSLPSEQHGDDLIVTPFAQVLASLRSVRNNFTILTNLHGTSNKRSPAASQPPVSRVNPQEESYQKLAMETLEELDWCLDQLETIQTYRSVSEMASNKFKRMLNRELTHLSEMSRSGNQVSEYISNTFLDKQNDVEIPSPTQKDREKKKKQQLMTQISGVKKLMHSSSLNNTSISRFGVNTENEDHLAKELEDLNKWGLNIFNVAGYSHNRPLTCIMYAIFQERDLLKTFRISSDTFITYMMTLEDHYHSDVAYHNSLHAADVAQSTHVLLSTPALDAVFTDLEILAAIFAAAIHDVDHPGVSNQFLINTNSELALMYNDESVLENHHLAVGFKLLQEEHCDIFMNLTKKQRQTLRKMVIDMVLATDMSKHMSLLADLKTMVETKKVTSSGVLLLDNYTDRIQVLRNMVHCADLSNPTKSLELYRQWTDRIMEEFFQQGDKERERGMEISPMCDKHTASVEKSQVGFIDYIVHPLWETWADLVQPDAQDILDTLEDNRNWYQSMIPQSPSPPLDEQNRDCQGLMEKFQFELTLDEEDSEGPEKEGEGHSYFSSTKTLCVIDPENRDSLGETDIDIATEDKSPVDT
Chain of Glucocorticoid receptor (Homo sapiens) (P04150 whole entry, looked up, the tested form may be a part): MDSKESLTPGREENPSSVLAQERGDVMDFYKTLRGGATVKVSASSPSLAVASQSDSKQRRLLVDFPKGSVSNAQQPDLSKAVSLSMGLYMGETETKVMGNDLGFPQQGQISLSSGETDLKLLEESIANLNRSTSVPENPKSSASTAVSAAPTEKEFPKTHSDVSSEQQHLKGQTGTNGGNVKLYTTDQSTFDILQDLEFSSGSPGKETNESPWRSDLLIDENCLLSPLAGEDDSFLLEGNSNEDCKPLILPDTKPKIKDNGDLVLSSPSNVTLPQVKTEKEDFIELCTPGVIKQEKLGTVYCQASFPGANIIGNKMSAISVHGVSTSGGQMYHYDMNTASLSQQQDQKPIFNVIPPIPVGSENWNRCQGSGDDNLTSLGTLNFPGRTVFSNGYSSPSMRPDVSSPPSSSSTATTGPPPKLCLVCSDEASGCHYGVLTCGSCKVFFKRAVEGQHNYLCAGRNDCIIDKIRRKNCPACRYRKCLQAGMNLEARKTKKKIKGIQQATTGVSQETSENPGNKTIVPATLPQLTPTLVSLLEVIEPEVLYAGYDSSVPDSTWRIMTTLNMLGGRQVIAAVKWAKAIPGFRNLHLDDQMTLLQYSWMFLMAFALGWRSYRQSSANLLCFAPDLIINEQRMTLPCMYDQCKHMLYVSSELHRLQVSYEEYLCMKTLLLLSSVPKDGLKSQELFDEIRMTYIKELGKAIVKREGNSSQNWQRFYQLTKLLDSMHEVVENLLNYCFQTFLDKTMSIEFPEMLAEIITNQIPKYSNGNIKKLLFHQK

Nc1nc(=O)c2[nH]cnc2n1O
inactive: Potency [1] > 11.4 µM | activity change, negative = inhibition [2] 10.1% | Potency [3] | activity change, negative = inhibition [4] -5.74% | activity, negative = inhibition [5] 7.15% | Potency [6] > 46 µM | Potency [7] > 9.22 µM | Potency [8] | Potency [9]

CN(C)S(=O)(=O)Nc1ccccn1
inactive: Potency [1] > 11.4 µM | activity change, negative = inhibition [2] 2.01% | Potency [3] | activity change, negative = inhibition [4] 17.9% | activity, negative = inhibition [5] 8.85% | Potency [6] > 46 µM | Potency [7] > 9.22 µM | Potency [8] | Potency [9]

C=C(Br)CN(C)CC(=C)Br
inactive: Potency [1] > 11.4 µM | activity change, negative = inhibition [2] 0.791% | Potency [3] | activity change, negative = inhibition [4] 0.988% | activity, negative = inhibition [5] -0.267% | Potency [6] > 46 µM | Potency [7] > 9.22 µM | Potency [8] | Potency [9]

O=C(O)c1ccc(C(=O)c2ccccc2C(=O)O)cc1C(=O)O
inactive: Potency [1] > 11.4 µM | activity change, negative = inhibition [2] -15.3% | Potency [3] | activity change, negative = inhibition [4] 20.9% | activity, negative = inhibition [5] -1.86% | Potency [6] > 46 µM | Potency [7] > 9.22 µM | Potency [8] | Potency [9]

Cn1c(=S)c2[nH]c(SCCN3CCCC3)nc2n(C)c1=O
inactive: Potency [1] > 11.4 µM | activity change, negative = inhibition [2] -5.98% | activity change, negative = inhibition [3] -29.7% [at 2.29 µM] | activity change, negative = inhibition [4] 11.4% | activity, negative = inhibition [5] -0.274% | Potency [6] > 46 µM | Potency [7] > 9.22 µM | Potency [8] | Potency [9]

CCCCNc1nc(SC)nc2nc[nH]c12
inactive: Potency [1] > 11.4 µM | activity change, negative = inhibition [2] 1.1% | activity change, negative = inhibition [4] 9.44% | activity, negative = inhibition [5] -3.88% | Potency [6] > 46 µM | Potency [7] > 9.22 µM | Potency [8] | Potency [9]
active: Potency [3] 0.316 µM

C[C@@H](N=C(N)N)C(=O)O
inactive: Potency [1] > 11.4 µM | activity change, negative = inhibition [2] -6.66% | Potency [3] | activity change, negative = inhibition [4] 16.8% | activity, negative = inhibition [5] -6.68% | Potency [6] > 46 µM | Potency [7] > 9.22 µM | Potency [8] | Potency [9]

CCn1c(CCCc2nc3c([nH]2)c(=O)n(C)c(=O)n3C)nc2c1c(=O)n(C)c(=O)n2C
inactive: Potency [1] > 11.4 µM | activity change, negative = inhibition [2] -3.01% | activity change, negative = inhibition [3] -16.7% [at 2.29 µM] | activity change, negative = inhibition [4] 6.75% | activity, negative = inhibition [5] 1.77% | Potency [6] > 46 µM | Potency [7] > 9.22 µM | Potency [8] | Potency [9]

O=[N+]([O-])c1ccc2ncccc2c1CCc1c([N+](=O)[O-])ccc2ncccc12
inactive: Potency [1] > 11.4 µM | activity change, negative = inhibition [2] 1.48% | activity change, negative = inhibition [4] 17.8% | activity, negative = inhibition [5] 5.88% | Potency [6] > 46 µM | Potency [7] > 9.22 µM | Potency [8] | Potency [9]
active: Potency [3] 3.16 µM

O=C(O)Cc1c(O)ccc2ccccc12
inactive: Potency [1] > 11.4 µM | activity change, negative = inhibition [2] 1.11% | Potency [3] | activity change, negative = inhibition [4] 12.6% | activity, negative = inhibition [5] 7.17% | Potency [6] > 46 µM | Potency [7] > 9.22 µM | Potency [8] | Potency [9]

NCc1nnn(Cc2ccccc2)c1N
inactive: Potency [1] > 11.4 µM | activity change, negative = inhibition [2] 2.56% | Potency [3] | activity change, negative = inhibition [4] 19.4% | activity, negative = inhibition [5] -5.08% | Potency [6] > 46 µM | Potency [7] > 9.22 µM | Potency [8] | Potency [9]

Cc1cc(C)c(O)c(Cc2cccc(Cc3cc(C)cc(C)c3O)c2O)c1
inactive: Potency [1] > 11.4 µM | activity change, negative = inhibition [2] 0.471% | activity change, negative = inhibition [3] -14.7% [at 2.29 µM] | activity change, negative = inhibition [4] 11.9% | activity, negative = inhibition [5] 2.38% | Potency [6] > 46 µM | Potency [7] > 9.22 µM | Potency [8] | Potency [9]

NS(=O)(=O)c1cc(C(=O)O)c(O)c2ccccc12
inactive: Potency [1] > 11.4 µM | activity change, negative = inhibition [2] 15.8% | Potency [3] | activity change, negative = inhibition [4] 12.4% | activity, negative = inhibition [5] 10.7% | Potency [6] > 46 µM | Potency [7] > 9.22 µM | Potency [8] | Potency [9]

Cn1cnc([N+](=O)[O-])c1[Se]c1nc(N)nc2c1ncn2[C@@H]1O[C@@H](CO)[C@H](O)[C@@H]1O
inactive: Potency [1] > 11.4 µM | activity change, negative = inhibition [2] 4.67% | activity change, negative = inhibition [3] -12.8% [at 2.29 µM] | activity change, negative = inhibition [4] 8.52% | activity, negative = inhibition [5] 10.6% | Potency [6] > 46 µM | Potency [7] > 9.22 µM | Potency [8] | Potency [9]

O=C(O)c1ccc(NS(=O)(=O)Cc2ccccc2)cc1
inactive: Potency [1] > 11.4 µM | activity change, negative = inhibition [2] 6.38% | Potency [3] | activity change, negative = inhibition [4] -0.542% | activity, negative = inhibition [5] -0.621% | Potency [6] > 46 µM | Potency [7] > 9.22 µM | Potency [8] | Potency [9]

O=C1C2C3C=CC(C2C(=O)N1CN1CCOCC1)C1C2C(=O)N(CN4CCOCC4)C(=O)C2C31 (centres undefined)
inactive: Potency [1] > 11.4 µM | activity change, negative = inhibition [2] 1.83% | Potency [3] | activity change, negative = inhibition [4] 6.33% | activity, negative = inhibition [5] 11.2% | Potency [6] > 46 µM | Potency [7] > 9.22 µM | Potency [8] | Potency [9]
